The source of these data is PubChem BioAssay AID1508619 (National Center for Advancing Translational Sciences (NCATS), 2020).

Records with an inconclusive call do not appear. A number with no mark means an inactive call. The source made the active and inactive calls. The call rests on the fitted dose curve; in most records, active means well fitted inhibition curve with a large enough effect; inconclusive means small, poorly fitted or top-dose-only effect; inactive means no such curve, though single readings can be large or run the other way.
On the % scale 0 is the no-effect control and ±100 the full control effect; potency means the concentration at half of the fitted maximal effect.

This assay is described as follows: Counterscreen qHTS for Identification of Calcium Integrin Binding Protein 1 (CIB1) Competitor. Particulars: series mostly up to 114 µM; activity, negative = inhibition: at the top concentration. Summed up: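 Compounds (final up to 114 uM) preincubated 15 min at room temperature with 1 uM CIB1-GST in calcium-containing HEPES pH 7.4 buffer; 100 nM scrambled FITC peptide added, and fluorescence polarization (480/540) measured after another 15 min.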
In general terms: A counterscreen serves to expose hits that act by an unwanted route or on another target.
Regarding `C[C@H](Cc1ccc(O)c(O)c1)[C@@H](C)Cc1ccc(O)c(O)c1`, the Potency is 12.6 µM (active).

Turning to `O=C(NC(c1ccco1)c1cc(Cl)c2cccnc2c1O)c1cccs1` (stereo not drawn), the “activity, negative = inhibition” value is 82.3%.

As for `NC(=O)c1ncn([C@@H]2O[C@H](CO)[C@@H](O)[C@@H]2O)c1O`, the “activity, negative = inhibition” value is -9.27%.

Turning to `CCN(CC)C(=S)SSC(=S)N(CC)CC`, the Potency entry is “inactive”.

Regarding `COc1ccc(C(=O)Nc2nc(-c3ccccc3)cs2)c(NS(=O)(=O)c2ccc(C)cc2)c1`, the “activity, negative = inhibition” value was 70.2%.

For the compound `COC(=O)c1cc(Cl)ccc1NS(=O)(=O)C(F)(F)F`, the “activity, negative = inhibition” value was 5.61%.

In the case of `Cn1c(NC2=NC3(CCCC3)C3=C(CCCC3=O)N2)nc2ccccc21`, the “activity, negative = inhibition” value is -10.7%.

With `CCOc1ccc(CCNC(=O)c2ccc(N3N=C(C)CC3=O)cc2)cc1OCC`, the “activity, negative = inhibition” value was -10.4%.

Turning to `COc1ccc2c(=O)n3nc(Nc4cccc(N5CCN(C)CC5)c4)sc3nc2c1`, the “activity, negative = inhibition” value is -9.89%.

As for `Fc1ccc(NC(=S)Nc2nnc(-c3ccncc3)s2)cc1C(F)(F)F`, the “activity, negative = inhibition” value is 27.3%.

For `O=[S+]([O-])(NCc1nccs1)c1ccc(Nc2nc(-c3ccccc3)cs2)cc1`, the Potency was 50.1 µM (active).

Take `Cc1ccc(S(=O)(=O)Nc2cnccc2C(=O)Nc2ccc(-c3nn[nH]n3)cc2)cc1`: the “activity, negative = inhibition” value is -29.5%.

Turning to `COc1ccccc1Nc1cc2ccccc2c(=O)[nH]1`, the Potency was 35.5 µM (active).

In the case of `CCCCC(CC)CN=C(N)NC(N)=NCCCCCCN=C(N)NC(N)=NCC(CC)CCCC` (stereo not drawn), the “activity, negative = inhibition” value is 73.6%.

As to `CCOC(=O)c1nnc(N[S+](=O)([O-])c2ccc(NC(=O)Cc3ccc(Cl)c(Cl)c3)cc2)s1`, the “activity, negative = inhibition” value is 47.7%.

`OCc1ccc(-c2ccc(-c3ccc(CO)s3)o2)s1`: the “activity, negative = inhibition” value is 107%.

For the compound `Cc1ccc(C(=O)Nc2ccc(S(=O)(=O)O)c3cc(S(=O)(=O)O)cc(S(=O)(=O)O)c23)cc1NC(=O)c1cccc(NC(=O)Nc2cccc(C(=O)Nc3cc(C(=O)Nc4ccc(S(=O)(=O)O)c5cc(S(=O)(=O)O)cc(S(=O)(=O)O)c45)ccc3C)c2)c1`, the “activity, negative = inhibition” value was 15.9%.

With `Cc1ccc2nc3sc(C(=O)NCc4ccco4)cc3cc2c1`, the Potency entry was “inactive”.
